In the library only some 3.5% were active in any assay of this set; here they are far more common.
mHTT-CaM PPI inh = mutant huntingtin-calmodulin interaction inhibitors – biochemical, AlphaScreen, primary screen | AID 1671202, 2021 | actives 3.6% (n = 190,000) | inhibition, % at 15 µM | AlphaScreen His-mHTT/GST-CaM binding, luminescence
Pf apPOL block = Pf-apPOL inhibitors, biochemical, fluorescence; Recombinant Pf-apPOL, molecular beacon fluorescence, 1.5 h; inhibition, % at 10 µM; actives 0.25% (n = 210,000); AID 1794808, 2022
Large screens that a line does not name were inactive. No stated cut-off is given here; in the data, active means inhibition above about 50%; inactive means the rest.

COc1ccc2nc(SCc3cccc([N+](=O)[O-])c3)nc(C)c2c1	none
CC(C)(C)c1cc2ncc(S(=O)(=O)c3ccc(Cl)cc3)c(N)n2n1	none (no result: mHTT-CaM PPI inh)
Cc1ccc(C2CC(c3ccc(Br)cc3)=NN2C(=O)CCC(=O)O)cc1 (stereo unspecified)	none
COC(=O)c1cccc(C(=O)N2CCN(c3cc(C)ccc3C)CC2)n1	none
O=c1[nH]c(CN2CCOCC2)nc2ccccc12	none (no result: mHTT-CaM PPI inh)
O=C(CSc1nc2ccccc2o1)Nc1ccccc1[N+](=O)[O-]	mHTT-CaM PPI inh 55
Cc1ccc(-c2nc(C3CCN(S(=O)(=O)c4ccc(F)c(Cl)c4)CC3)no2)cc1	none
O=C1S/C(=C\c2ccccc2Cl)C(=O)N1c1ccc(O)cc1	mHTT-CaM PPI inh 74
O=C(NCCn1nc(-c2cccs2)ccc1=O)C1c2ccccc2Oc2ccccc21	none
Cc1ccc(C(=O)N2CCc3c(c(C(=O)NCc4ccccc4)nn3C)C2)cc1	mHTT-CaM PPI inh 75
O=CN1CCn2c3c(c(=O)c4cc(C5CCCCC5)ccc42)CCC31 (stereo unspecified)	mHTT-CaM PPI inh 82
COc1ccc2c(=O)c(Oc3ccccc3Br)c(C(F)(F)F)oc2c1	none
CCc1cc(C2CCCN2C(=O)Nc2cc(OC)cc(OC)c2)on1 (stereo unspecified)	none
CC(C)(C)N=C1Nc2ccccc2NC12CCCN(C(=O)COc1ccccc1)C2 (stereo unspecified)	none
CCn1ccc2oc(C)c(C(=O)N3CCN(c4cccc(C)c4C)CC3)c2c1=O	mHTT-CaM PPI inh 66
CCOc1cc(-c2cc(OC)c(OC)c(OC)c2)cc(=O)c2c(C)oc(C)c12	none
O=c1[nH]c2ccccc2nc1C=C(O)c1ccco1	none
O=C(C1CC(c2c(F)cccc2Cl)=NO1)N1CCCCC1 (stereo unspecified)	none
CC1=C(C(=O)Nc2cccnc2)C(c2ccncc2)n2nc(SCc3ccccc3F)nc2N1 (stereo unspecified)	none
Cc1ccc(C)c(N2CCN(C(=O)c3ccc(SCc4cccnc4)c([N+](=O)[O-])c3)CC2)c1	mHTT-CaM PPI inh 65
Cn1ccc2c(N3CCCC3)cc3c(c21)C1CCC3O1 (stereo unspecified)	none
O=C(Nc1nc2n(n1)C(c1ccccc1)C=C(c1ccccc1)N2)c1ccco1 (stereo unspecified)	mHTT-CaM PPI inh 67
Cc1nc2c(C(=O)NC3CCCC3)c[nH]n2c(=O)c1Cc1ccc(Cl)cc1	mHTT-CaM PPI inh 55
O=C(Nc1nc(-c2ccccn2)cs1)c1ccccc1[N+](=O)[O-]	mHTT-CaM PPI inh 100
CCCCOc1cccc(C(=O)Nc2nnc(-c3ccco3)o2)c1	mHTT-CaM PPI inh 60
O=C1NC2(CCN(Cc3cccc(F)c3)CC2)N=C1c1cccc(Cl)c1	none
COc1cccc(C(=O)N2CCN(c3ccc([N+](=O)[O-])c(NCc4ccccc4)c3)CC2)c1	none
CCOc1ncccc1C(=O)Nc1cccc(-c2ccc3nnc(C)n3n2)c1	none
CC1CN(S(=O)(=O)c2ccccc2F)CC1c1nc(-c2ccncc2)no1 (stereo unspecified)	none
O=C(Nc1cc(Cl)cc(Cl)c1)c1cc(S(=O)(=O)NCc2ccco2)ccc1F	none
COc1cccc(CN2CCc3nc(N4CCN(C)CC4)ncc3C2)c1	none
COc1cccc(C2Nc3ccccc3NC3=C2C(=O)CC(c2ccc(Cl)cc2)C3)c1OC (stereo unspecified)	mHTT-CaM PPI inh 80
CN(C)C(=O)c1cccc2c1NC(c1ccc(Cl)cc1Cl)C1CC=CC21 (stereo unspecified)	none
CSc1ccccc1C(=O)N1CCC(Cn2nc(C)cc2C)CC1	none
CC(C)(C)N=C1Nc2ncccc2NC12CCN(C(=O)c1cc(-c3cccs3)[nH]n1)CC2	mHTT-CaM PPI inh 57
O=C(CN1CCc2ccccc2C1C(=O)N1CCCC1)N1CCC(Cc2ccccc2)CC1 (stereo unspecified)	mHTT-CaM PPI inh 68
COc1ccc([C@H]2C=C3CNS(=O)(=O)[C@H]3C[C@H]2OC(=O)c2ccc(C(F)(F)F)cc2)cc1	mHTT-CaM PPI inh 100
O=C(c1sc2cc(Cl)ccc2c1Cl)N1CCN(c2ccc([N+](=O)[O-])cc2)CC1	none
COc1ccccc1C(=O)N1CCC2(CC1)NC(=O)N(Cc1ccc(Cl)cc1)C2=O	none
CC(=O)Nc1nonc1N1C(=N)S/C(=C\c2ccc(-c3ccc(F)c(Cl)c3)o2)C1=O	none
Cc1ccc(NC(=O)N2CC3CCCN3c3ccccc32)cc1 (stereo unspecified)	mHTT-CaM PPI inh 59
CN(C)c1ncncc1N1CCC(C(=O)N2CCC(Cc3ccccc3)CC2)CC1	mHTT-CaM PPI inh 50
COC(CNC(=O)c1ccc(N2CCN(c3ccccn3)CC2)c([N+](=O)[O-])c1)OC	none
O=C1OCCN1C(=O)[C@H]1[C@H](c2ccccc2)C(c2ccc(F)cc2)=NN1c1ccc(Br)cc1	none
O=C(NCCc1ccccc1)C1CCN(Cc2ccccc2Cl)CC1	none
Cc1cccnc1NC(=O)C(C)Oc1cccc(Cl)c1 (stereo unspecified)	none
COc1cc(OC)c2c(-c3ccccc3)cc(=O)oc2c1C(CCN1CCCCC1)c1ccc2c(c1)OCO2 (stereo unspecified)	mHTT-CaM PPI inh 99
c1ccc(C2Nc3ccccc3-c3nc4ccccc4n32)nc1 (stereo unspecified)	none
Cn1cnnc1Sc1ccc([N+](=O)[O-])c2ncccc12	none
CC(=O)Nc1ccc(SC[C@H](CC(C)C)N2CCN(CCc3ccccc3)CCC2=O)cc1	none
O=C(NCC1CCCO1)c1nn2c(C(F)(F)F)cc(-c3cccs3)nc2c1Br (stereo unspecified)	none
CNc1nccc(N2CCC(CC(=O)N3CCN(c4cccc(C)c4)CC3)CC2)n1	none
CCN1c2cc(C)ccc2-n2cccc2C12CCN(C(=O)c1ccc(F)cc1)CC2	mHTT-CaM PPI inh 85
CCOC(=O)CNC(=O)C1CCCc2c1[nH]c1ccc(Cl)cc21 (stereo unspecified)	mHTT-CaM PPI inh 100.0
CC(=O)N(C)CC(=O)N1N=C(c2cccn2C)CC1c1ccc(Cl)cc1 (stereo unspecified)	mHTT-CaM PPI inh 65
O=C(CS(=O)(=O)c1cn(Cc2cccc(F)c2)c2ccccc12)N1CCOCC1	none
O=[N+]([O-])CC12OC3C4C5CC(C6C5C3C61)C42 (stereo unspecified)	none (no result: mHTT-CaM PPI inh)
O=C(NCCC(O)c1ccoc1)C1CC=CCC1 (stereo unspecified)	none
COc1cc(C)c(S(=O)(=O)n2cnc3cc([N+](=O)[O-])ccc32)cc1C	none
Cn1c(=N)n(CC(O)c2ccc(Cl)c(Cl)c2)c2ccccc21 (stereo unspecified)	none
CC(=O)Nc1ccccc1NC(=O)COc1ccccc1	none
O=C(c1cc(-c2ccccc2F)no1)N1CCCC1c1ccc(F)cc1 (stereo unspecified)	none
CCCCC(=O)N1CCc2c(c(C(=O)NCc3ccccc3)nn2C)C1	none
